# Test results from the supplement of paper PMC7724964.
# ± gives the standard deviation of the averaged measurements.
# How the values were obtained:
# Assay in all cases: phage ELISA signal ratio (GST-PRM binding over GST background); higher = stronger binding of peptide-phage to the PRM
# [1] = target: T1, UEVLD 1-145 UEV (domain begin residue: 1, domain end residue: 145), Q8IX04
# T1 chain: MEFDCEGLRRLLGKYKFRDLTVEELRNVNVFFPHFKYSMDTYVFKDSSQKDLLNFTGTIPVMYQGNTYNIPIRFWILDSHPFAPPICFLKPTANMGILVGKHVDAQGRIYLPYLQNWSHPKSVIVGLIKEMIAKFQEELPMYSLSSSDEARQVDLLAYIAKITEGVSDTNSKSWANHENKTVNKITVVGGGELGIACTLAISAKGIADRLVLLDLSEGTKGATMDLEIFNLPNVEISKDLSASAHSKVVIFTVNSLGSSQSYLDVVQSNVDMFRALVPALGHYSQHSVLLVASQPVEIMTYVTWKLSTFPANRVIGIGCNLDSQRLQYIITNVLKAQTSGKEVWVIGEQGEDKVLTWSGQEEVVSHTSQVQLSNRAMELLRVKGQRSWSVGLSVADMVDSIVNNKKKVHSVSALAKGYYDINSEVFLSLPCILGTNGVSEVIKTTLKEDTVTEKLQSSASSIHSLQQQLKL
# Procedure, shortened: (§1)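 Each value is the phage ELISA signal on the glutathione S-transferase (GST)-domain fusion divided by the signal on GST alone. Human peptide recognition domains were expressed in 96-well plates, fused to the C-terminus of GST, and selected against an M13 phage library carrying randomized, cysteine-free, glycine-flanked hexadecapeptides on the gene-8 major coat protein. After five selection rounds, approximately 48 individual clones from rounds 4 and 5 were tested by phage ELISA, and positive clones were sequenced.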
# [2] = target: UBR5 2391-2453 PABP (domain begin residue: 2391, domain end residue: 2453), O95071
# UBR5 2391-2453 PABP (domain begin residue: 2391, domain end residue: 2453), O95071, sequence (O95071 whole entry): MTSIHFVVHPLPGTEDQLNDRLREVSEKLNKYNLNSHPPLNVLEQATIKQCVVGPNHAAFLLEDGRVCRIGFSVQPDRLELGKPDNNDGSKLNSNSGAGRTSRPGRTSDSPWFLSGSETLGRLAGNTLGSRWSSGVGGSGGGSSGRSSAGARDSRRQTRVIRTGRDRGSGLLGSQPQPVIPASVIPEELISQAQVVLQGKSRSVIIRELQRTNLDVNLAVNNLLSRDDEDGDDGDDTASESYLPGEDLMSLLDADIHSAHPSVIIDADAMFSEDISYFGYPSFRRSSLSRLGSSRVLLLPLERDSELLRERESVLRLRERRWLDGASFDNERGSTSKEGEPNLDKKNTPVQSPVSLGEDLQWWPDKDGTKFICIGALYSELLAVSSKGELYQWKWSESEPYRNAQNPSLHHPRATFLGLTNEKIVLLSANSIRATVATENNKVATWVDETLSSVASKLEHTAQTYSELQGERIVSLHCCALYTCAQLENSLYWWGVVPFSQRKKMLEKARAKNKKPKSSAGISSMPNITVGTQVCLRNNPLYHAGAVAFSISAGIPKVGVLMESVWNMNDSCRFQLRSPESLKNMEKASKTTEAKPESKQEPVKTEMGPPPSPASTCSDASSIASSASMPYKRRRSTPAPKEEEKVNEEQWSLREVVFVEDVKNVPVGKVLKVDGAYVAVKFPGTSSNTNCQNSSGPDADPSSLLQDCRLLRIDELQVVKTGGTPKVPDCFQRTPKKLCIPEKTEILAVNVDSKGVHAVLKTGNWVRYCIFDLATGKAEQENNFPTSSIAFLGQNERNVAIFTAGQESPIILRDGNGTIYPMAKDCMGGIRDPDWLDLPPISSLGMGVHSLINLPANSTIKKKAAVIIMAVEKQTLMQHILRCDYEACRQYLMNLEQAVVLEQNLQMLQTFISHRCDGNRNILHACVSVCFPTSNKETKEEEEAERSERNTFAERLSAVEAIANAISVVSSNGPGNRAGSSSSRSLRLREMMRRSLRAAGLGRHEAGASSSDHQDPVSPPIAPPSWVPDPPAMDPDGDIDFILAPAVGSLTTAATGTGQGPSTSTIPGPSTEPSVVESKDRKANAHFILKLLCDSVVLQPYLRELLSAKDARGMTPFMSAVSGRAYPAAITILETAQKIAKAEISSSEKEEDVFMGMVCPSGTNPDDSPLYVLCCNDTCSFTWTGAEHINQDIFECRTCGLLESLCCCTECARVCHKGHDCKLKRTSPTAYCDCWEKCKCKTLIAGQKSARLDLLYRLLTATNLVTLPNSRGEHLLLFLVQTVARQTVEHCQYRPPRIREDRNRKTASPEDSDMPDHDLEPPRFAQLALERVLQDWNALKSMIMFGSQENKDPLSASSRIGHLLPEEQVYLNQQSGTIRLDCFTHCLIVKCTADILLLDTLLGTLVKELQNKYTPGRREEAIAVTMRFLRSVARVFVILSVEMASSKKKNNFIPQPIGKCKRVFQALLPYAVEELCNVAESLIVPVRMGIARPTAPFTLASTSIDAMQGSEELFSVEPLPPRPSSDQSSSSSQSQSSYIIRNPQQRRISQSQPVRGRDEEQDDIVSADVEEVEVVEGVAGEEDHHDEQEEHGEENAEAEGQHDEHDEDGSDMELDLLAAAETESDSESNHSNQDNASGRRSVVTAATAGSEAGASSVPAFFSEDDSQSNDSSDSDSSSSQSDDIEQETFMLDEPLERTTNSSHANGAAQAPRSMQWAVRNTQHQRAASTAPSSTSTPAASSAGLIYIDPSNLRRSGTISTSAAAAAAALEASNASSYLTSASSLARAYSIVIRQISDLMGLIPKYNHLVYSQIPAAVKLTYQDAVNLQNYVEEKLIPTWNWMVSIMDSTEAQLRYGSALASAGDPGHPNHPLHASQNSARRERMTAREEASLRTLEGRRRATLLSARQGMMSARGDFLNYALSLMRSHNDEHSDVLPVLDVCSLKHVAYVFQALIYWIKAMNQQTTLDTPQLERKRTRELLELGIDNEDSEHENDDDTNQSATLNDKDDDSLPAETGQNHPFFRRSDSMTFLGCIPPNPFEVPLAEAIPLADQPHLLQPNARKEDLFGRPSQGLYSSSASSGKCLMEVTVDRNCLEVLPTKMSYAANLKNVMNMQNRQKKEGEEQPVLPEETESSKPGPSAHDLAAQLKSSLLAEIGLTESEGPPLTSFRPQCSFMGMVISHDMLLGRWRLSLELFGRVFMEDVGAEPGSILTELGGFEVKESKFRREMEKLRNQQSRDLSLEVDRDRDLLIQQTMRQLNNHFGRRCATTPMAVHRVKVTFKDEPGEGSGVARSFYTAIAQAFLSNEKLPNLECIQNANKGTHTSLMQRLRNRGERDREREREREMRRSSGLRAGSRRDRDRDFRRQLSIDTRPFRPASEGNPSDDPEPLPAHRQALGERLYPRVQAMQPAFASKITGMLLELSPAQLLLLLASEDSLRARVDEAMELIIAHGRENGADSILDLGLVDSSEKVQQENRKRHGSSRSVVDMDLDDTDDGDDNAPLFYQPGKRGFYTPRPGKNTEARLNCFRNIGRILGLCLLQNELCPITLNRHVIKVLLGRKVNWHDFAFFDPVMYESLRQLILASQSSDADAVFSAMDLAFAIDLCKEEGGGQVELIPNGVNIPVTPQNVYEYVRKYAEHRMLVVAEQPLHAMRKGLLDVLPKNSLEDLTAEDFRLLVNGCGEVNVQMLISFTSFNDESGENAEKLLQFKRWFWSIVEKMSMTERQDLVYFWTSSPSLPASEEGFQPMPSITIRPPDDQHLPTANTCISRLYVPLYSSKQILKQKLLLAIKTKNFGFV
# Procedure, shortened: as §1
# [3] = target: UBE2V2 1-145 UQ_con (domain begin residue: 1, domain end residue: 145), Q15819
# UBE2V2 1-145 UQ_con (domain begin residue: 1, domain end residue: 145), Q15819, sequence (Q15819 whole entry): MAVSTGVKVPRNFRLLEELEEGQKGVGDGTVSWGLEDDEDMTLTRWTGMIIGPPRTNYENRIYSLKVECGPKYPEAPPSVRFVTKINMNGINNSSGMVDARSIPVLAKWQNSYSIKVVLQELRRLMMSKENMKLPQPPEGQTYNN
# Procedure, shortened: as §1
# [4] = target: UBE2D2 1-147 UQ_con (domain begin residue: 1, domain end residue: 147), P62837
# UBE2D2 1-147 UQ_con (domain begin residue: 1, domain end residue: 147), P62837, sequence (P62837 whole entry): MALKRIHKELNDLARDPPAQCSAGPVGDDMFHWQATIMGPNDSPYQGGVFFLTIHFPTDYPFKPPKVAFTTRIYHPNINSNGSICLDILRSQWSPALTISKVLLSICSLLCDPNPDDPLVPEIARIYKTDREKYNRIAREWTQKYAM
# Procedure, shortened: as §1
# [5] = target: VASP 1-114 WH1 (domain begin residue: 1, domain end residue: 114), P50552
# VASP 1-114 WH1 (domain begin residue: 1, domain end residue: 114), P50552, sequence (P50552 whole entry): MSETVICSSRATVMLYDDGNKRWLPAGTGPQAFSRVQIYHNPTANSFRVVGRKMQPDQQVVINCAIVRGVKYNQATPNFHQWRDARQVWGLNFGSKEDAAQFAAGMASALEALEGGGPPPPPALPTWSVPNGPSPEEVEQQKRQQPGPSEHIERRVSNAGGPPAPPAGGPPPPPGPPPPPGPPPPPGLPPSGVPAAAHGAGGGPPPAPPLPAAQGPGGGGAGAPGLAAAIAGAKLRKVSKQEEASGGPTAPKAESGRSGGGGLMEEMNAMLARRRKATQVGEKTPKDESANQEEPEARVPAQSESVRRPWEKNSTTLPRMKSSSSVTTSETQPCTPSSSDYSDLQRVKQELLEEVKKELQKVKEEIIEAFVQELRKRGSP
# Procedure, shortened: as §1
# [6] = target: T2, TSG101 1-145 UEV (domain begin residue: 1, domain end residue: 145), Q99816
# T2 chain: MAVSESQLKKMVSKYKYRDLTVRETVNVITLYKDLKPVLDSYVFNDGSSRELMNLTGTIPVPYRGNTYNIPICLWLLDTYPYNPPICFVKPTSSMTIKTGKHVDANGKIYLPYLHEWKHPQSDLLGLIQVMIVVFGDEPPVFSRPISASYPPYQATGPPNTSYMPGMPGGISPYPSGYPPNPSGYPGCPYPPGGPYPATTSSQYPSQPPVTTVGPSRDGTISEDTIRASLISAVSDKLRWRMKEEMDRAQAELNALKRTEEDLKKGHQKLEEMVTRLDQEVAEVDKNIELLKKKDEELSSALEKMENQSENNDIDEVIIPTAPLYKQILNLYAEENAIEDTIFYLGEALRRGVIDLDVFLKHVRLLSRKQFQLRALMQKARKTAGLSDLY
# Procedure, shortened: as §1
# [7] = target: UBA52 1-76 Ubiquitin (domain begin residue: 1, domain end residue: 76), P62987
# Procedure, shortened: as §1
# [8] = target: T3, UQCRB 8-111 UCR_14kD (domain begin residue: 8, domain end residue: 111), P14927
# T3 chain: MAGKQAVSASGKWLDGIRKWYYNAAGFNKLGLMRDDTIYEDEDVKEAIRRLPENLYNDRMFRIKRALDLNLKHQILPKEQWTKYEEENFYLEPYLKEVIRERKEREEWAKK
# Procedure, shortened: as §1
# [9] = target: U2AF2 372-475 RRM_1 (domain begin residue: 372, domain end residue: 475), P26368
# U2AF2 372-475 RRM_1 (domain begin residue: 372, domain end residue: 475), P26368, sequence (P26368 whole entry): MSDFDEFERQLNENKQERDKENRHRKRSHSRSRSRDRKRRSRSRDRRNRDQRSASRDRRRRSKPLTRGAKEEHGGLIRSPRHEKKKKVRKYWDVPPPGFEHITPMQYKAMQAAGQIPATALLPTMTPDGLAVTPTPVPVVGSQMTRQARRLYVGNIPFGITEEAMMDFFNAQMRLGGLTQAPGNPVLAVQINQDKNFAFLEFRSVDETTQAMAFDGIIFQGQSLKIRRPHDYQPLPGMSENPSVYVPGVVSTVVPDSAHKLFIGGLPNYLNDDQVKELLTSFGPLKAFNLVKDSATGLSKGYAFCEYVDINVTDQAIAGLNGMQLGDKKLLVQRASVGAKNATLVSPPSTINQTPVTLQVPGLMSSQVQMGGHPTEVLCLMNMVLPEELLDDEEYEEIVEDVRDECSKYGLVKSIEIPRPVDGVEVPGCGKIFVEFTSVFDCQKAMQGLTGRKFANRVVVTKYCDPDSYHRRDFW
# Procedure, shortened: as §1
binder,measurement,setting,value
FDWRETLWESSQWMIA,phage ELISA signal ratio,[1],22.7
ELSIWADAFQPHWHKV,phage ELISA signal ratio,[2],21.8
YIDYTFFEDGYYRVIE,phage ELISA signal ratio,[3],5.72
WGHDWMMEWNTLQPMS,phage ELISA signal ratio,[4],4.08
IQDWPELPEVMMHWTL,phage ELISA signal ratio,[5],9.17
YLWFSPAPSAPIWQWV,phage ELISA signal ratio,[6],5.56
MDVAAQPWIPIVPPEG,phage ELISA signal ratio,[2],28.6
EHMWDAQMWEWSWWDL,phage ELISA signal ratio,[7],15.1
QVGWWMELDHPFWWHQ,phage ELISA signal ratio,[3],8.59
ALSMSAEPFHPMVNYV,phage ELISA signal ratio,[2],30.1
VLDINAQPFHQSGFNH,phage ELISA signal ratio,[2],25.7
LGQQYQMWEYMASLYN,phage ELISA signal ratio,[1],11.4
VLPDWMAQHAWEWTGH,phage ELISA signal ratio,[8],23.9
VPWSENQEWQWIFEAV,phage ELISA signal ratio,[1],29.3
SQLSIMSLEAAPFTWE,phage ELISA signal ratio,[2],10.5
VMTLSPHATPYYPQMQ,phage ELISA signal ratio,[2],5.69
DDIWPVSAVHAQPFMV,phage ELISA signal ratio,[2],21.2
FMDMWHWQQLEDYMFL,phage ELISA signal ratio,[8],4.85
SKELSVNAIPFDPHWY,phage ELISA signal ratio,[2],4.24
MSQDWPWPDLSWFDEP,phage ELISA signal ratio,[1],7.15
DRNAEMAIRQYFMYHE,phage ELISA signal ratio,[3],8.43
EFEWIDHFLGNMESGL,phage ELISA signal ratio,[1],8.99
EDHWWIASMWRDQAVQ,phage ELISA signal ratio,[1],18.1
YGMSIDASSFVPYEFW,phage ELISA signal ratio,[2],17.8
QMNVQAQEWWPAHMTF,phage ELISA signal ratio,[2],18.6
GPLHPTAPVWENMLKY,phage ELISA signal ratio,[6],15.7
EWQWHNSVDWVPHKAT,phage ELISA signal ratio,[2],12.4
EQDQDLEYRMHMEKWW,phage ELISA signal ratio,[1],19.8
MQEAPYNPAWMEVPEL,phage ELISA signal ratio,[6],27.7
NFNYPEQMYSYNPHWI,phage ELISA signal ratio,[6],20.4 ± 0.54
EWGSGWLNFQAAEFIV,phage ELISA signal ratio,[2],8.2
AWSMLDIANIKPWNPM,phage ELISA signal ratio,[2],18.4
WRQDLETESLMQWFLW,phage ELISA signal ratio,[1],15.2
FDKWEQRRSVPMGQVQ,phage ELISA signal ratio,[9],3.6
APFTLWESSMEALGEL,phage ELISA signal ratio,[1],23.3
FEHLEYSHPYLWEMYF,phage ELISA signal ratio,[3],5.45
FSRWEQRQMQSVGGAG,phage ELISA signal ratio,[9],6.45
EMWVFTPAEWFQIYLN,phage ELISA signal ratio,[7],16.2
ERFTLFQSSMDSILMF,phage ELISA signal ratio,[1],26
NNQVMNVNATPYYWPT,phage ELISA signal ratio,[2],19.4
HQWQGDWDHEHIMMYW,phage ELISA signal ratio,[1],24.1
LSYESAPWWPHMPAEF,phage ELISA signal ratio,[2],13.2
MTVVEWWTDAQIAEWM,phage ELISA signal ratio,[7],12.5
KLDVFAVPFLSSQHEY,phage ELISA signal ratio,[2],22.6
LDWRMAPEWQWITHHL,phage ELISA signal ratio,[1],3.3
EFLNVMAPSWVDITEW,phage ELISA signal ratio,[2],16.9
EALNIFSPMWEPQYVV,phage ELISA signal ratio,[2],19.5
VSDLWWNPTWSSQETI,phage ELISA signal ratio,[6],9.75
SLEWWNDISHPYWWHQ,phage ELISA signal ratio,[3],6.28
TDFTYAHAYNPHFIVS,phage ELISA signal ratio,[6],5.82
DLHYDWSLEYWTSLLQ,phage ELISA signal ratio,[7],17.2
TGVEMMSYKAKPFYPE,phage ELISA signal ratio,[2],7.69
FDRWESRRQSIGLELS,phage ELISA signal ratio,[9],8.37
YQPNMASAPEWVWESH,phage ELISA signal ratio,[6],29.4
MNIDAREWSPASWEVH,phage ELISA signal ratio,[2],3.6
TNSMPQWAQSQLAMYR,phage ELISA signal ratio,[3],21.3
LSVAAPMFVPNNAVVS,phage ELISA signal ratio,[2],5.76
